Inconclusive results are not listed. Values without a mark were called inactive. The source made the active and inactive calls. Unless noted, the call rests on the fitted dose curve; in most records, active means well fitted inhibition curve with a large enough effect; inconclusive means small, poorly fitted or top-dose-only effect; inactive means no such curve, though single readings can be large or run the other way.
assay: Primary qHTS for small molecule stabilizers of the endoplasmic reticulum resident proteome: Secreted ER Calcium Modulated Protein (SERCaMP) assay (AID 1508630); conditions: SH-SY5Y GLuc-SERCaMP (Gaussia luciferase released on ER calcium loss) secretion, thapsigargin, luminescence; series mostly up to 38.4 µM; activity change, negative = inhibition: at the top concentration; further: on the % scale 0 is the no-effect control and ±100 the full control effect
Summary of the method: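 GLuc-SERCaMP-expressing SH-SY5Y cells, pretreated 16 h with compound, are challenged with thapsigargin to empty ER calcium stores; after 4 h, coelenterazine is added directly to the medium and luminescence is imaged.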

Compound | activity change, negative = inhibition | Potency
Nc1nc(N)c(-c2ccccc2)s1 | -16.1% | –
CN1CCN(c2cc3c(cc2F)c(=O)c(C(=O)O)cn3-c2ccc(F)cc2)CC1 | -16.7% | –
CCC(CC)(CC(=O)Nc1cccc(/C=C/c2nc(C3CCC3)cs2)c1)C(=O)O | – | inactive
O=[N+]([O-])c1cccc(S(=O)(=O)NCCNS(=O)(=O)c2cccc([N+](=O)[O-])c2)c1 | 3.79% | –
CC(=O)Nc1ncc([N+](=O)[O-])s1 | -22.7% | –
CC1=C(C(=O)O)N2C(=O)[C@@H](NC(=O)[C@H](N)c3ccccc3)[C@H]2SC1 | -22.6% | –
O=C(NCCc1c[nH]c2ccccc12)c1cccnc1 | -24.2% | –
COc1cc(N)c(Cl)cc1C(=O)NC1CCN(Cc2ccccc2)CC1 | -0.546% | –
CN(C)CCOC(c1ccc(Cl)cc1)c1ccccn1 (stereo not drawn) | -21.3% | –
CN(Cc1ccc(C(C)(C)C)cc1)Cc1cccc2ccccc12 | 26.1% | –
Cc1ncc(CO)c(C=O)c1O | -28.3% | –
CC(C)(C)NC[C@H](O)COc1nsnc1N1CCOCC1 | – | inactive
CCCCCN=C(N)N/N=C/c1c[nH]c2ccc(OC)cc12 | 313% | –
C#C[C@]1(OC(C)=O)CC[C@H]2[C@@H]3CCC4=C/C(=N/O)CC[C@@H]4[C@H]3CC[C@@]21CC | 11.4% | –
Cc1cccc(C)c1NC(=O)CN1CCCCCC1 | 2.6% | –
COc1ccc(-c2cc(C(F)F)nn2-c2ccc(S(N)(=O)=O)cc2)cc1F | 28.7% | –
COC(=O)C(c1ccccc1Cl)N1CCc2sccc2C1 (stereo not drawn) | – | inactive
O=C1OC(CN2CCOCC2)CN1/N=C/c1ccc([N+](=O)[O-])o1 (stereo not drawn) | -4.1% | –

Compound | activity change, negative = inhibition | Potency
COc1ccc(CN(CCN(C)C)c2ncccn2)cc1 | -18.2% | –
O=C(CN1CCN(Cc2ccc3c(c2)OCO3)CC1)N1c2ccccc2Sc2ccccc21 | -24.1% | –
CC(=O)NCCCCCC(=O)O | 2.86% | –
C=C1c2cccc(O)c2C(O)=C2C(=O)[C@]3(O)C(O)=C(C(N)=O)C(=O)[C@@H](N(C)C)[C@@H]3[C@@H](O)[C@H]12 | -15.8% | –
CCN(CC)CCOc1ccc2c(c1)C(=O)c1cc(OCCN(CC)CC)ccc1-2 | – | inactive
CC(CNC1CCCCC1)OC(=O)c1ccccc1 (stereo not drawn) | 39% | –
CC(C)[C@@H]1CC[C@@H](C)CC1=O | -35.9% | –
COc1ccccc1N1CCN(CCCCNC(=O)c2ccc(-c3ccc(C(C)=O)cc3)cc2)CC1 | – | inactive
CNCCCCOc1ccccc1Cc1ccccc1 | – | inactive
O=C1c2cccc3c2[C@H](CCC3)CN1[C@@H]1CN2CCC1CC2 | -9.91% | –
CCCCCCCC/C=C\CCCCCCCCN | -29.1% | –
CN(C)CCOC(=O)C(c1ccccc1)C1(O)CCCC1 (stereo not drawn) | -32.9% | –
O=C(O)C(Cc1cc(I)c(O)c(I)c1)c1ccccc1 (stereo not drawn) | -12.2% | –
CC(=O)OCC(=O)[C@H]1CC[C@H]2[C@@H]3CCC4=CC(=O)CC[C@]4(C)[C@H]3CC[C@]12C | 33.8% | –
CCOCCn1c(N2CCCN(C)CC2)nc2ccccc21 | 0.337% | –
CC(C)Cn1cnc2c1c(=O)n(C)c(=O)n2C | -13.7% | –
COc1ccc2c(c1)c1c3n2CCN(C)C3=NCC1 | -21.9% | –
C#C[C@]1(O)CC[C@H]2[C@@H]3[C@H](C)CC4=C(CCC(=O)C4)[C@H]3CC[C@@]21C | -12% | –

assay: A High-Content qHTS Against Drug Library for the Identification of Small Molecules that Inhibit DYT1 Early Onset Primary Dystonia-Associated Cell Pathology (AID 1645839; calls by dose curve); conditions: HEK293 Flp-In EGFP-delE TorsinA, punctate imaging, 48 h; series mostly up to 46.1 µM; % pathology change, negative = correction: at the top concentration
Summary of the method: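 Readout: %pathology, the punctate EGFP-TorsinA distribution from imaging, as the primary channel and cell count as the toxicity counterscreen. HEK293 Flp-In cells expressing delE TorsinA were induced with tetracycline and treated with compound for 48 h.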

Compound | % pathology change, negative = correction
Nc1nc(N)c(-c2ccccc2)s1 | 3.49%
O=[N+]([O-])c1cccc(S(=O)(=O)NCCNS(=O)(=O)c2cccc([N+](=O)[O-])c2)c1 | 4.41%
CC(=O)Nc1ncc([N+](=O)[O-])s1 | -4.54%
CC1=C(C(=O)O)N2C(=O)[C@@H](NC(=O)[C@H](N)c3ccccc3)[C@H]2SC1 | 6.19%
O=C(NCCc1c[nH]c2ccccc12)c1cccnc1 | -6.33%
CN(Cc1ccc(C(C)(C)C)cc1)Cc1cccc2ccccc12 | -0.14%
Cc1ncc(CO)c(C=O)c1O | 9.33%
CC(C)(C)NC[C@H](O)COc1nsnc1N1CCOCC1 | -0.124%
Cc1cccc(C)c1NC(=O)CN1CCCCCC1 | -1.16%
COC(=O)C(c1ccccc1Cl)N1CCc2sccc2C1 (stereo not drawn) | 1.32%
O=C1OC(CN2CCOCC2)CN1/N=C/c1ccc([N+](=O)[O-])o1 (stereo not drawn) | 15.6%
COc1ccc(CN(CCN(C)C)c2ncccn2)cc1 | 8.33%
CC(=O)NCCCCCC(=O)O | 1.24%
C=C1c2cccc(O)c2C(O)=C2C(=O)[C@]3(O)C(O)=C(C(N)=O)C(=O)[C@@H](N(C)C)[C@@H]3[C@@H](O)[C@H]12 | -1.29%
CC(CNC1CCCCC1)OC(=O)c1ccccc1 (stereo not drawn) | 4.79%
CC(C)[C@@H]1CC[C@@H](C)CC1=O | 10.2%
COc1ccccc1N1CCN(CCCCNC(=O)c2ccc(-c3ccc(C(C)=O)cc3)cc2)CC1 | 0.0315%
O=C1c2cccc3c2[C@H](CCC3)CN1[C@@H]1CN2CCC1CC2 | -12.2%
CN(C)CCOC(=O)C(c1ccccc1)C1(O)CCCC1 (stereo not drawn) | 4.21%
CC(=O)OCC(=O)[C@H]1CC[C@H]2[C@@H]3CCC4=CC(=O)CC[C@]4(C)[C@H]3CC[C@]12C | 31%
COc1ccc2c(c1)c1c3n2CCN(C)C3=NCC1 | 11%
C#C[C@]1(O)CC[C@H]2[C@@H]3[C@H](C)CC4=C(CCC(=O)C4)[C@H]3CC[C@@]21C | -22.1%

— PubChem BioAssay (NCATS)
